Results reported in PubChem BioAssay (NCATS).
Inconclusive results are not listed. Active and inactive are the calls of the source. Calls follow the shape of the dose curve; as a rule, active = well fitted curve in the direction sought with a large enough effect; inconclusive = small, poorly fitted or top-dose-only effect, or another doubt; inactive = no such curve, though single readings can be large; an effect the other way counts as inactive or inconclusive.

Experiments:
[1] = Quantitative High-Throughput drug screen in 47 multiple myeloma cell lines against the NCATS MIPE library collection: Karpas417_ECACC cell viability assay (AID 1918961); details: Karpas417 myeloma viability, CellTiter-Glo ATP luminescence, 48 h; viability (% of DMSO): at 45.8 µM (top of the series)
How it was run: (§1)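 Approved and investigational drugs from MIPE 4.0 were added by pin tool to 500 cells per well. After 48 hours at 37C, ATP-based CellTiter-Glo luminescence indicated remaining viability.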

[2] = Quantitative High-Throughput drug screen in 47 multiple myeloma cell lines against the NCATS MIPE library collection: JIM3_ECACC cell viability assay (AID 1918963; also: nearly all actives have a fitted effect of over 35% in size)
How it was run: (§2)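 Viability readout: CellTiter-Glo luminescence following 5 min room-temperature incubation with reagent. Prior exposure: 48 h, 37C, humidified 5% CO2, 500 cells per well.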

[3] = Quantitative High-Throughput drug screen in 47 multiple myeloma cell lines against the NCATS MIPE library collection: INA6_PLB cell viability assay (AID 1918965; also: nearly all actives have a fitted effect of over 55% in size)
How it was run: as §1

[4] = Quantitative High-Throughput drug screen in 47 multiple myeloma cell lines against the NCATS MIPE library collection: JJN3_DSMZ cell viability assay (AID 1918966; also: nearly all actives have a fitted effect of over 50% in size)
How it was run: (§3)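 Myeloma cells (500 per well) were exposed to MIPE 4.0 compounds by pin transfer and incubated 48 hours at 37C, 5% CO2. Viability was read as ATP by CellTiter-Glo luminescence, normalised to DMSO (100%) and media-only (0%) wells.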

[5] = Quantitative High-Throughput drug screen in 47 multiple myeloma cell lines against the NCATS MIPE library collection: H1112_PLB cell viability assay (AID 1918967; also: nearly all actives have a fitted effect of over 30% in size)
How it was run: as §3

[6] = Quantitative High-Throughput drug screen in 47 multiple myeloma cell lines against the NCATS MIPE library collection: Karpas25_ECACC cell viability assay (AID 1918968; also: nearly all actives have a fitted effect of over 35% in size)
How it was run: as §3

[7] = Quantitative High-Throughput drug screen in 47 multiple myeloma cell lines against the NCATS MIPE library collection: KMS12BM_JCRB cell viability assay (AID 1918971); also: nearly all actives have a fitted effect of over 35% in size
How it was run: as §2

[8] = Quantitative High-Throughput drug screen in 47 multiple myeloma cell lines against the NCATS MIPE library collection: KMS26_JCRB cell viability assay (AID 1918975); also: nearly all actives have a fitted effect of over 45% in size
How it was run: as §2

[9] = Quantitative High-Throughput drug screen in 47 multiple myeloma cell lines against the NCATS MIPE library collection: NCIH929_DSMZ cell viability assay (AID 1918978); also: nearly all actives have a fitted effect of over 35% in size
How it was run: (§4)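 MIPE 4.0 approved/investigational drugs; 500 cells/well; 48 h 37 °C humidified 5% CO2; CTG luminescence readout; DMSO = 100%, media = 0% viability.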

[10] = Quantitative High-Throughput drug screen in 47 multiple myeloma cell lines against the NCATS MIPE library collection: KHM11_PLB cell viability assay (AID 1918962); also: nearly all actives have a fitted effect of over 35% in size
How it was run: as §2

[11] = Quantitative High-Throughput drug screen in 47 multiple myeloma cell lines against the NCATS MIPE library collection: JIM1_ECACC cell viability assay (AID 1918964)
How it was run: as §3

[12] = Quantitative High-Throughput drug screen in 47 multiple myeloma cell lines against the NCATS MIPE library collection: KMS27_JCRB cell viability assay (AID 1918970); details: KMS27 myeloma cells, CellTiter-Glo ATP viability, 48 h; viability (% of DMSO): at 45.8 µM (top of the series); also: nearly all actives have a fitted effect of over 30% in size
How it was run: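 Luminescent ATP read-out (CellTiter-Glo, 5 min at room temperature) after 48 h compound exposure of 500 KMS27_JCRB cells per well; DMSO wells define full viability and media-only wells zero.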

[13] = Quantitative High-Throughput drug screen in 47 multiple myeloma cell lines against the NCATS MIPE library collection: MOLP8_DSMZ cell viability assay (AID 1918977); also: nearly all actives have a fitted effect of over 45% in size
How it was run: as §4

[14] = Quantitative High-Throughput drug screen in 47 multiple myeloma cell lines against the NCATS MIPE library collection: Karpas620_DSMZ cell viability assay (AID 1918959); also: nearly all actives have a fitted effect of over 30% in size
How it was run: as §2

[15] = Quantitative High-Throughput drug screen in 47 multiple myeloma cell lines against the NCATS MIPE library collection: KMS12PE_JCRB cell viability assay (AID 1918972); also: nearly all actives have a fitted effect of over 30% in size
How it was run: as §1

[16] = Quantitative High-Throughput drug screen in 47 multiple myeloma cell lines against the NCATS MIPE library collection: KMS20_JCRB cell viability assay (AID 1918973); also: nearly all actives have a fitted effect of over 45% in size
How it was run: as §3

[17] = Quantitative High-Throughput drug screen in 47 multiple myeloma cell lines against the NCATS MIPE library collection: MMM1_PLB cell viability assay (AID 1918976); also: nearly all actives have a fitted effect of over 35% in size
How it was run: as §4

[18] = Quantitative High-Throughput drug screen in 47 multiple myeloma cell lines against the NCATS MIPE library collection: KMM1_JCRB cell viability assay (AID 1918960); also: nearly all actives have a fitted effect of over 30% in size
How it was run: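 Myeloma cells, 500 per well, were exposed to MIPE 4.0 drugs by pin transfer for 48 h at 37 °C, 5% CO2. Viability was read as ATP luminescence with CellTiter-Glo, normalised to DMSO-only (100%) and medium-only (0%) wells.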

[19] = Quantitative High-Throughput drug screen in 47 multiple myeloma cell lines against the NCATS MIPE library collection: KMS21BM_JCRB cell viability assay (AID 1918974); details: ATP luminescence, 48 h; viability: at 45.8 µM (top of the series)
How it was run: as §3
Potency is read from the fitted curve at half-maximal effect.

CN1CCc2c(c3ccccc3n2Cc2ccc(C(=O)NO)cc2)C1
active: Potency [1] 20.9 µM | Potency [2] 23.5 µM | Potency [3] 4.69 µM | Potency [4] 18.7 µM | Potency [5] 16.6 µM | Potency [6] 10.5 µM | Potency [7] 16.6 µM | Potency [8] 20.9 µM | Potency [9] 10.5 µM

C[C@@H](Cc1cc2c(c(C(N)=O)c1)N(CCCO)CC2)NCCOc1ccccc1OCC(F)(F)F
inactive: Potency [10] | Potency [11] | Potency [4] | Potency [5] | Potency [12] | Potency [8] | Potency [13] | Potency [9]

Cc1cc(C(=O)NOCCO)c(Nc2ccc(I)cc2F)n(C)c1=O
active: Potency [14] 0.0059 µM | Potency [4] 4.69 µM | Potency [12] 0.0026 µM | Potency [9] 0.0074 µM
inactive: Potency [11] | Potency [8]

N#CC(=C(N)Sc1ccc(N)cc1)c1ccccc1C(F)(F)F
active: Potency [10] 0.418 µM | Potency [2] 5.9 µM | Potency [5] 3.32 µM | Potency [6] 13.2 µM | Potency [7] 7.43 µM | Potency [16] 0.469 µM | Potency [9] 1.05 µM
inactive: Potency [12] | Potency [15] | Potency [17]

CC(=O)O[C@]1(C(C)=O)CC[C@H]2[C@@H]3C=C(C)C4=CC(=O)CC[C@]4(C)[C@@H]3CC[C@@]21C
inactive: Potency [10] | Potency [8]
active: Potency [14] 14.8 µM | Potency [11] 10.5 µM | Potency [6] 8.33 µM | Potency [12] 9.35 µM | Potency [7] 9.35 µM | Potency [15] 11.8 µM | Potency [17] 18.7 µM | Potency [9] 7.43 µM

CCn1c(=O)c2c(nc(C=Cc3ccc(OC)c(OC)c3)n2C)n(CC)c1=O
active: Potency [15] 20.9 µM
inactive: Potency [1] | Potency [4] | Potency [5] | Potency [6] | Potency [7] | Potency [8] | Potency [9]

CC(C)N1[N]C(=C2C=c3cc(O)ccc3=N2)c2c(N)ncnc21
active: Potency [18] 0.296 µM | Potency [1] 0.0332 µM | Potency [10] 0.0833 µM | Potency [2] 0.264 µM | Potency [3] 1.18 µM | Potency [4] 0.209 µM | Potency [5] 4.18 µM | Potency [6] 0.235 µM | Potency [12] 0.209 µM | Potency [7] 0.166 µM | Potency [15] 2.35 µM | Potency [16] 0.743 µM | Potency [19] 2.09 µM | Potency [8] 1.18 µM | Potency [17] 0.0833 µM | Potency [13] 0.0833 µM | Potency [9] 0.059 µM

CC(=O)C1=C(O)C=C2Oc3c(C(C)=O)c(O)c(C)c(O)c3C2(C)C1=O (centres undefined)
inactive: Potency [18] | Potency [10] | Potency [2] | Potency [5] | Potency [7] | Potency [9]

C[C@H]1O[C@H](O[C@H]2[C@H](O)[C@@H](O)[C@@H](O[C@H]3[C@H](O)[C@@H](O)C(O)O[C@H]3CO)O[C@H]2CO)[C@H](O)[C@@H](O)[C@H]1N[C@H]1C=C(CO)[C@@H](O)[C@H](O)[C@@H]1O (some centres undefined)
inactive: Potency [18] | Potency [2] | Potency [3] | Potency [5] | Potency [8]

O=c1c(O)c(-c2ccc(O)c(O)c2)oc2cc(O)ccc12
active: Potency [18] 5.9 µM | Potency [10] 13.2 µM | Potency [2] 13.2 µM | Potency [4] 20.9 µM | Potency [5] 26.4 µM | Potency [6] 8.33 µM | Potency [7] 26.4 µM | Potency [17] 26.4 µM | Potency [9] 18.7 µM

CS[C@H]1SC[C@@H]2C(=O)N(C)[C@H](C(C)C)C(=O)OC[C@H](NC(=O)c3cnc4ccccc4n3)C(=O)N[C@H](C)C(=O)N(C)[C@@H]1C(=O)N(C)[C@H](C(C)C)C(=O)OC[C@H](NC(=O)c1cnc3ccccc3n1)C(=O)N[C@H](C)C(=O)N2C
active: Potency [14] 0.001 µM | Potency [10] 0.0093 µM | Potency [3] 0.001 µM | Potency [4] 0.0053 µM | Potency [5] 0.0118 µM | Potency [6] 0.001 µM | Potency [12] 0.001 µM | Potency [7] 0.003 µM | Potency [15] 0.001 µM | Potency [8] 0.0132 µM | Potency [17] 0.0118 µM | Potency [9] 0.001 µM

Nc1ccn(C[C@@H](CO)OCP(=O)(O)O)c(=O)n1
inactive: Potency [18] | Potency [2] | Potency [11] | Potency [4] | Potency [6] | Potency [12] | Potency [7] | Potency [15] | Potency [8] | Potency [13] | Potency [9]

CCOc1cc2c(c(F)c1OCC)C(=N)N(CC(=O)c1cc(N3CCOCC3)c(OC)c(C(C)(C)C)c1)C2
inactive: Potency [1]
active: Potency [2] 9.35 µM | Potency [3] 11.8 µM | Potency [4] 18.7 µM | Potency [5] 11.8 µM | Potency [6] 9.35 µM | Potency [7] 18.7 µM | Potency [16] 9.35 µM | Potency [8] 18.7 µM | Potency [17] 10.5 µM | Potency [9] 14.8 µM

C[C@@H](NCc1cc2ccccc2[nH]1)c1cccc2ccccc12
inactive: Potency [1] | Potency [2] | Potency [4] | Potency [7] | Potency [13] | Potency [9]
active: Potency [3] 4.69 µM

O=C(NCc1ccccc1)[C@H](Cc1ccccc1)NC(=O)[C@@H]1O[C@@H]1C(=O)NCCc1ccc(O)cc1
active: Potency [14] 26.4 µM | Potency [11] 18.7 µM | Potency [6] 23.5 µM | Potency [15] 23.5 µM | Potency [17] 20.9 µM
inactive: Potency [2] | Potency [5] | Potency [9]

CNC(=O)Nc1ccc(-c2nc(N3CC4CCC(C3)O4)c3cnn(C4CCC5(CC4)OCCO5)c3n2)cc1
active: Potency [1] 0.0066 µM | Potency [2] 0.418 µM | Potency [3] 0.0418 µM | Potency [4] 0.0118 µM | Potency [6] 0.0105 µM | Potency [7] 0.0066 µM | Potency [15] 0.0743 µM | Potency [16] 0.0105 µM | Potency [19] 0.0418 µM | Potency [8] 1.18 µM | Potency [17] 0.0093 µM | Potency [13] 0.0093 µM

CCCCC(=O)O[C@]1(C(=O)CO)[C@@H](C)C[C@H]2[C@@H]3CCC4=CC(=O)C=C[C@]4(C)[C@@]3(F)[C@@H](O)C[C@@]21C
inactive: Potency [14] | Potency [2] | Potency [7] | Potency [8] | Potency [17] | Potency [9]
active: Potency [6] 0.0148 µM | Potency [12] 11.8 µM | viability [19] 131% | Potency [13] 0.526 µM
